Experimental data as given in PubChem BioAssay AID624291 (National Center for Advancing Translational Sciences (NCATS), 2012).
In all, about 350,000 compounds went through this assay and about 220 (0.063%) were called active. A call without a number means that no potency is given here. Another 4% or so got no clear call; they are omitted. The call rests on the fitted dose curve; in most records, active means well fitted activation curve with a large enough effect; inconclusive means small, poorly fitted or top-dose-only effect; inactive means no such curve, though single readings can be large or run the other way. The full list was thinned out, with actives kept by preference.

Assay: qHTS for Activators of Integrin-Mediated Alleviation for Muscular Dystrophy; further: nearly all actives have a fitted effect of over 60% in size
Details: alpha7betagal myoblasts, beta-gal FDG fluorescence, 48 h; series mostly up to 38.3 µM
Description: Integrins are a diverse family of transmembrane cell surface receptors that mediate interactions between cells and the extracellular matrix. These heterodimeric proteins are composed of alpha and beta subunits and the a7b1 interacts with laminin in the extracellular matrix and actin of the cell cytoskeleton. Both chains contribute to ligand binding, but the alpha chain mediates the specificity of the interaction. The alpha7beta1 integrin is a major laminin receptor in skeletal, cardiac and vascular smooth muscle. Mutations in the alpha7 integrin gene are responsible for muscular dystrophy in both humans and mice. The alpha7beta1 integrin is also a major modifier of muscle disease progression in various muscle diseases including Duchenne muscular dystrophy, Fukuyama muscular dystrophy and merosin deficient congenital muscular dystrophy type 1A. […] Transcriptional regulation of the alpha7 integrin gene is poorly understood and probably involves multiple transcription factors. The goal of identifying small molecules that enhance alpha7 integrin expression is two-fold: firstly, such molecules would help us gain insight into the complex transcriptional control of alpha7 integrin. It is known that alpha7 integrin expression is tightly controlled during various stages of development, disease and in response to external stimuli. The second goal of the project is to translate the above finding into a therapeutic strategy for muscular dystrophy. […] Thus this project aims to discover small molecule probes that would not only help in gaining a better understanding of the complex regulatory mechanism of alpha7 integrin expression, but also lead to development of pharmacological agents to fight muscular dystrophy. NIH Chemical Genomics Center [NCGC] NIH Molecular Libraries Probe Centers Network [MLPCN] MLPCN Grant: NS058429 Assay Submitter (PI): Dean Burkin, University of Nevada School of Medicine
A total of 250 alpha7betagal+/- myoblasts at passage 13 were dispensed using a mulitdrop from Thermo into black low base tissue culture treated microclear aurora plates in 6 ul media containing DMEM without phenol, 5% FBS, 1x GluMax and 1x Penicillin/Streptomycin. The plates were incubated 16-24 hr at 37C, 5% CO2, 95% humidity covered with low evaporation stainless steel lids from Kalypsys. Compounds were then dispensed using a Kalypsys pintool to deliver 23 nl/well compounds in DMSO (diluted into 6 uL resulting in a 1:260 dilution of compound). The control compound used was the cdk2 inhibitor SU9516 from Tocirs (found in the initial LOPAC screen). The plates were incubated for 48 hours at 37C, 5% CO2, 95% humidity using the same stainless steel lids. After incubation with compound, 5 ul of the media was aspirated using the Kalypsys washer/dispenser and 3 ul of the Mammalian Protein Extraction Reagent (MPER) lysis buffer (Thermo Fisher) was added. The plates were spun at 2000 rpms to remove bubbles and an initial capture was acquired on the Viewlux (Perkin Elmer) with exciation at 480 nm and emission at 540 nm for 25 seconds to omit any auto fluorescent compounds. The plates were then incubated for 10 minutes at room temperature. […] The plates were again read on the Viewlux with exciation at 480 nm and emission at 540 nm for 25 seconds.
Potency means the concentration at half of the fitted maximal effect.

| SMILES | Potency |
| --- | --- |
| Cc1ccc(Oc2cnn(-c3ccccc3)c(=O)c2Br)cc1 | inactive |
| CCOC(=O)c1cccc(C2=C(CNC(=O)c3ccncc3)[C@H]3CC[C@@H](C2)N3Cc2ccccc2)c1 | inactive |
| O=Cc1cn(Cc2ccc(F)cc2Cl)c2ccccc12 | 15.8 µM (active) |
| O=c1[nH]c(=S)[nH]c(O)c1/C=C1\C=Nc2ccccc21 | inactive |
| CC(=O)c1ccc(S(=O)(=O)N2CCN(c3nc4c(C)c(C)ccc4cc3C#N)CC2)cc1 | inactive |
